Results as given in PubChem BioAssay (NCI).
Values joined by “and” are separate entries in the source; they are usually repeats but may differ in a detail not shown here. Equal values may be shown once. Compounds without any hit were thinned out: in the full panel of roughly 83,000, 20% have a hit.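 Single-dose data. Exposure time 48 hours. Values below 10 considered active.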 Active and inactive are the calls of the source.

Experiments:
Assay in all cases: NCI-60 one-dose screen, 48 h (100 = growth as untreated, 0 = no growth, -100 = all killed)
Details in all cases: 10 µM unless noted
HCT-15 colon = test system: HCT-15 colon
HT29 colon = test system: HT29 colon
SNB-19 CNS = test system: SNB-19 CNS
U251 CNS = test system: U251 CNS
PC-3 prostate = test system: PC-3 prostate
SK-MEL-5 melanoma = test system: SK-MEL-5 melanoma
UACC-62 melanoma = test system: UACC-62 melanoma
LOX IMVI melanoma = test system: LOX IMVI melanoma
SK-MEL-28 melanoma = test system: SK-MEL-28 melanoma
SK-MEL-2 melanoma = test system: SK-MEL-2 melanoma
EKVX NSCLC = test system: EKVX NSCLC
SN12C renal = test system: SN12C renal
UO-31 renal = test system: UO-31 renal
TK-10 renal = test system: TK-10 renal
CAKI-1 renal = test system: CAKI-1 renal
A498 renal = test system: A498 renal
CCRF-CEM leukemia = test system: CCRF-CEM leukemia
MOLT-4 leukemia = test system: MOLT-4 leukemia
SNB-75 CNS = test system: SNB-75 CNS
ACHN renal = test system: ACHN renal

## c1ccc(N(c2ccccc2)c2ccccc2)cc1
HCT-15 colon
  growth: 99.8% (inactive)
HT29 colon
  growth: 97% (inactive)
SNB-19 CNS
  growth: 102% (inactive)
U251 CNS
  growth: 102% (inactive)
PC-3 prostate
  growth: 101% (inactive)
SK-MEL-5 melanoma
  growth: 113% (inactive)
UACC-62 melanoma
  growth: 104% (inactive)
LOX IMVI melanoma
  growth: 94.5% (inactive)
SK-MEL-28 melanoma
  growth: 117% (inactive)
SK-MEL-2 melanoma
  growth: 99.8% (inactive)
EKVX NSCLC
  growth: 101% (inactive)
SN12C renal
  growth: 106% (inactive)
UO-31 renal
  growth: 86.8% (inactive)
TK-10 renal
  growth: 98.9% (inactive)
CAKI-1 renal
  growth: 90.3% (inactive)
A498 renal
  growth: 117% (inactive)
CCRF-CEM leukemia
  growth: 98% (inactive)
MOLT-4 leukemia
  growth: 95.4% (inactive)

## O=C(Nc1ccc(Cl)cc1)c1cc2ccccc2cc1O
HCT-15 colon
  growth: 12.8% (inactive) and 15.8% (inactive)
HT29 colon
  growth: 94.7% (inactive) and 8.61% (active)
SNB-75 CNS
  growth: 52.6% (inactive) and 53.1% (inactive)
U251 CNS
  growth: 21.2% (inactive) and -8.1% (active)
PC-3 prostate
  growth: 11.5% (inactive) and -13.1% (active)
SK-MEL-5 melanoma
  growth: 14% (inactive) and 0.898% (active)
UACC-62 melanoma
  growth: 28.3% (inactive) and 35.1% (inactive)
LOX IMVI melanoma
  growth: 37.3% (inactive) and 12% (inactive)
SK-MEL-28 melanoma
  growth: 43.8% (inactive) and 45.1% (inactive)
SK-MEL-2 melanoma
  growth: 36.9% (inactive) and 7.35% (active)
EKVX NSCLC
  growth: 15.3% (inactive) and 14.6% (inactive)
SN12C renal
  growth: 8.95% (active) and -2.39% (active)
TK-10 renal
  growth: 53.3% (inactive) and 8.41% (active)
ACHN renal
  growth: 30.3% (inactive) and 31.2% (inactive)
CAKI-1 renal
  growth: 34.5% (inactive) and -23.4% (active)
A498 renal
  growth: -5.52% (active)
CCRF-CEM leukemia
  growth: 17.8% (inactive)
MOLT-4 leukemia
  growth: 4.27% (active) and -8.37% (active)

## O=C(O)c1cc(C(=O)O)cc([N+](=O)[O-])c1
HCT-15 colon
  growth: 104% (inactive)
HT29 colon
  growth: 105% (inactive)
SNB-19 CNS
  growth: 106% (inactive)
U251 CNS
  growth: 100% (inactive)
PC-3 prostate
  growth: 96.4% (inactive)
SK-MEL-5 melanoma
  growth: 104% (inactive)
UACC-62 melanoma
  growth: 105% (inactive)
LOX IMVI melanoma
  growth: 97.4% (inactive)
SK-MEL-28 melanoma
  growth: 118% (inactive)
SK-MEL-2 melanoma
  growth: 102% (inactive)
EKVX NSCLC
  growth: 106% (inactive)
SN12C renal
  growth: 107% (inactive)
UO-31 renal
  growth: 91.3% (inactive)
TK-10 renal
  growth: 102% (inactive)
ACHN renal
  growth: 105% (inactive)
CAKI-1 renal
  growth: 96.2% (inactive)
CCRF-CEM leukemia
  growth: 94.9% (inactive)
MOLT-4 leukemia
  growth: 98.4% (inactive)

## O=CC(O)C(O)C(O)CO (centres undefined)
HCT-15 colon
  growth: 100% (inactive)
SNB-75 CNS
  growth: 104% (inactive) and 97.8% (inactive)
SNB-19 CNS
  growth: 103% (inactive) and 113% (inactive)
U251 CNS
  growth: 102% (inactive) and 105% (inactive)
PC-3 prostate
  growth: 41.2% (inactive) and 98.4% (inactive)
SK-MEL-5 melanoma
  growth: 87.1% (inactive) and 103% (inactive)
UACC-62 melanoma
  growth: 96.6% (inactive) and 117% (inactive)
LOX IMVI melanoma
  growth: 99.5% (inactive) and 100% (inactive)
SK-MEL-28 melanoma
  growth: 104% (inactive) and 109% (inactive)
SK-MEL-2 melanoma
  growth: -27.3% (active)
EKVX NSCLC
  growth: 114% (inactive)
SN12C renal
  growth: 95.5% (inactive) and 109% (inactive)
UO-31 renal
  growth: 90.7% (inactive) and 78.5% (inactive)
TK-10 renal
  growth: 125% (inactive) and 107% (inactive)
CAKI-1 renal
  growth: 106% (inactive) and 117% (inactive)
CCRF-CEM leukemia
  growth: 79.8% (inactive) and 98% (inactive)
MOLT-4 leukemia
  growth: 122% (inactive) and 87.4% (inactive)

## CN(C)c1ccc2nc3ccc(=[N+](C)C)cc-3sc2c1
HCT-15 colon
  growth: 28.5% (inactive) and 36.7% (inactive)
SNB-75 CNS
  growth: 49.4% (inactive) and 90.2% (inactive)
SNB-19 CNS
  growth: 24.7% (inactive) and 23% (inactive) and 39.5% (inactive)
U251 CNS
  growth: 3.44% (active) and -10.6% (active) and 8.51% (active)
PC-3 prostate
  growth: 13.7% (inactive) and 19.8% (inactive) and 32.8% (inactive)
SK-MEL-5 melanoma
  growth: -85.2% (active) and 5.71% (active) and 13.6% (inactive)
UACC-62 melanoma
  growth: -19.7% (active) and 7.25% (active) and 56.5% (inactive)
LOX IMVI melanoma
  growth: 7.11% (active) and 5.63% (active) and 34.6% (inactive)
SK-MEL-28 melanoma
  growth: 20% (inactive) and 45.9% (inactive) and 75% (inactive)
SK-MEL-2 melanoma
  growth: 20% (inactive) and 47.3% (inactive) and 79.6% (inactive)
EKVX NSCLC
  growth: 41.7% (inactive) and 46.9% (inactive)
SN12C renal
  growth: 24.3% (inactive) and 12.5% (inactive) and 9.23% (active)
UO-31 renal
  growth: 62.3% (inactive) and 57.2% (inactive) and 78.6% (inactive)
TK-10 renal
  growth: 58.1% (inactive) and 73.9% (inactive) and 110% (inactive)
ACHN renal
  growth: 24.6% (inactive) and 24.4% (inactive) and 83% (inactive)
CAKI-1 renal
  growth: 30.9% (inactive) and 23.4% (inactive) and 83.2% (inactive)
A498 renal
  growth: 58.4% (inactive) and 75.9% (inactive)
CCRF-CEM leukemia
  growth: 2.85% (active) and 26.7% (inactive) and 24% (inactive)
MOLT-4 leukemia
  growth: 24.4% (inactive) and 21.7% (inactive) and 32.9% (inactive)

## CN(C)c1ccc(C(=C2C=CC(=[N+](C)C)C=C2)c2ccccc2Cl)cc1
HCT-15 colon
  growth: 6.9% (active) and -30.6% (active)
HT29 colon
  growth: -38.3% (active) and -24% (active)
SNB-75 CNS
  growth: -58.6% (active) and -96.1% (active)
U251 CNS
  growth: -58.3% (active) and -97.7% (active)
PC-3 prostate
  growth: -19.5% (active)
SK-MEL-5 melanoma
  growth: -100% (active) and -96.9% (active)
UACC-62 melanoma
  growth: -70.6% (active) and -73.3% (active)
LOX IMVI melanoma
  growth: -57.2% (active) and -97.2% (active)
SK-MEL-2 melanoma
  growth: -57.7% (active) and -52.4% (active)
EKVX NSCLC
  growth: 15.9% (inactive) and -34.1% (active)
TK-10 renal
  growth: -30.6% (active) and -72.4% (active)
ACHN renal
  growth: 1.56% (active) and -64% (active)
CAKI-1 renal
  growth: -16.7% (active)
A498 renal
  growth: -64% (active) and -87.1% (active)
CCRF-CEM leukemia
  growth: -35.3% (active) and 5.73% (active)

## CCN(CC)CCOc1ccc(/C=N/Nc2nc3c([nH]2)c(=O)n(C)c(=O)n3C)cc1
HCT-15 colon
  growth: 97.2% (inactive) and 103% (inactive)
HT29 colon
  growth: 99.9% (inactive) and 91.4% (inactive)
SNB-75 CNS
  growth: 88.4% (inactive) and 90.3% (inactive)
U251 CNS
  growth: 98.6% (inactive) and 113% (inactive)
PC-3 prostate
  growth: 99.4% (inactive) and 88.5% (inactive)
SK-MEL-5 melanoma
  growth: 102% (inactive) and 107% (inactive)
UACC-62 melanoma
  growth: 94.2% (inactive) and 99.8% (inactive)
LOX IMVI melanoma
  growth: 104% (inactive) and 92.3% (inactive)
SK-MEL-2 melanoma
  growth: 102% (inactive) and 107% (inactive)
EKVX NSCLC
  growth: 99.1% (inactive) and 95.8% (inactive)
UO-31 renal
  growth: 80.8% (inactive) and 79.6% (inactive)
TK-10 renal
  growth: 94.2% (inactive) and 101% (inactive)
ACHN renal
  growth: 102% (inactive) and 94.6% (inactive)
CAKI-1 renal
  growth: 118% (inactive) and 85.6% (inactive)
A498 renal
  growth: 88.5% (inactive) and 88.9% (inactive)
CCRF-CEM leukemia
  growth: 83.5% (inactive) and 103% (inactive)
MOLT-4 leukemia
  growth: 88.4% (inactive) and 102% (inactive)

## CCC(O)c1ccccc1 (centres undefined)
HCT-15 colon
  growth: 113% (inactive) and 105% (inactive)
SNB-75 CNS
  growth: 88% (inactive) and 97.5% (inactive)
SNB-19 CNS
  growth: 110% (inactive) and 103% (inactive)
U251 CNS
  growth: 102% (inactive)
PC-3 prostate
  growth: 116% (inactive) and 102% (inactive)
SK-MEL-5 melanoma
  growth: 107% (inactive) and 95.3% (inactive)
UACC-62 melanoma
  growth: 111% (inactive) and 97.7% (inactive)
LOX IMVI melanoma
  growth: 104% (inactive) and 108% (inactive)
SK-MEL-28 melanoma
  growth: 75.7% (inactive) and 98.6% (inactive)
SK-MEL-2 melanoma
  growth: 104% (inactive)
EKVX NSCLC
  growth: 94.1% (inactive) and 110% (inactive)
TK-10 renal
  growth: 113% (inactive) and 111% (inactive)
CAKI-1 renal
  growth: -23.1% (active) and 97% (inactive)
A498 renal
  growth: 88.5% (inactive) and 92.8% (inactive)
CCRF-CEM leukemia
  growth: 103% (inactive) and 92% (inactive)
MOLT-4 leukemia
  growth: 98.1% (inactive) and 78.8% (inactive)

## COc1cc2c(Nc3ccc(Cl)c(Cl)c3F)ncnc2cc1OCC1C[C@@H]2CN(C)C[C@@H]2C1 (some centres undefined)
HCT-15 colon
  growth: -89.2% (active) and -0.559% (active)
HT29 colon
  growth: -90.2% (active) and -11.5% (active)
SNB-75 CNS
  growth: -96% (active) and -40.9% (active)
U251 CNS
  growth: -97.6% (active) and 13% (inactive)
PC-3 prostate
  growth: -57.1% (active) and 15.6% (inactive)
SK-MEL-5 melanoma
  growth: -97.6% (active) and -97.4% (active)
UACC-62 melanoma
  growth: -86.3% (active) and -27.8% (active)
LOX IMVI melanoma
  growth: -92% (active) and -92.9% (active)
SK-MEL-28 melanoma
  growth: -96.3% (active) and -63.1% (active)
SK-MEL-2 melanoma
  growth: 74.2% (inactive)
EKVX NSCLC
  growth: -83% (active) and 41.9% (inactive)
TK-10 renal
  growth: -94.8% (active) and -18.4% (active)
ACHN renal
  growth: -97.8% (active) and 8.5% (active)
CAKI-1 renal
  growth: -77.2% (active) and -2.69% (active)
CCRF-CEM leukemia
  growth: -44.9% (active) and -0.854% (active)
MOLT-4 leukemia
  growth: -53% (active)
